Results filed as inconclusive are left out. Entries that show only a call come without a potency. Activity calls are given as the source filed them. The call rests on the fitted dose curve.
Assay: qHTS assay for small molecule agonists of the p53 signaling pathway - cell viability (AID 651633); further: nearly all actives have a fitted effect of over 30% in size
Settings: p53RE-bla HCT-116 viability, ATP luminescence, 16 h; series mostly up to 83.3 µM
From the text: National Center for Advancing Translational Sciences [NCATS]
NIH Chemical Genomics Center [NCGC]
U.S. Environmental Protection Agency [EPA]
National Institutes of Environmental Health Sciences [NIEHS]
National Toxicology Program [NTP]
U.S. Food and Drug Administration [FDA]
p53, a tumor suppressor protein, is activated following cellular insult, including DNA damage and other cellular stresses. The activation of p53 regulates cell fate by inducing DNA repair, cell cycle arrest, apoptosis, or cellular senescence. The activation of p53, therefore, is a good indicator of DNA damage and other cellular stresses. […] The activation of the reporter gene under culture conditions can be detected by fluorescence intensity. This cell line was used to screen the Tox21 compound library in a 1536-well plate format and to identify agonists that activate the p53 signaling pathway.
Tox21 Assay Protocol Summary:
The p53RE-bla cells were dispensed at 4,000 cells/5 ul/well in 1536-well black wall/clear bottom plates using a Multidrop dispenser. After the assay plates were incubated at a 37 C/5% CO2 incubator for 5 hours, 23 nL of compounds dissolved in DMSO, positive controls or DMSO only was transferred to the assay plate by a pin tool. The plates were incubated at 37 C for 16 hours. After 1 uL of LiveBLAzerTM B/G FRET substrate was added using a Flying Reagent Dispenser, the plates were incubated at room temperature for 2 hours, and fluorescence intensity was measured by an Envision plate reader.
For cell viability readout that measures cytotoxicity, 4 ul/well of CellTiter-Glo reagent was added into the assay plates using a Flying Reagent Dispenser. After 30 min incubation at room temperature, the luminescence intensity in the plates was measured using a ViewLux plate reader.
Potency means the concentration at half of the fitted maximal effect.

Compound | Potency
CC[C@H]1C[C@H]2[C@@H]3CCC4=CC(=O)CC[C@@H]4[C@H]3CC[C@]2(C)[C@H]1O | inactive
CCOC(=O)CBr | inactive
Cn1cc[n+](C)c1 (tested in a mixture with another compound) | inactive
CC(=O)c1cc2c(cc1C)C(C)(C)C(C)CC2(C)C (stereo not given) | 61.1 µM (active)
CCOP(=S)(OCC)SCn1nnc2ccccc2c1=O | 27.3 µM (active)
O=[N+]([O-])c1ccccc1CCl | inactive
O=C(N[C@H](c1ccccc1)[C@@H]1CN2CCC1CC2)c1c(Cl)ccc(C(F)(F)F)c1Cl | inactive
CCCCCC[N+](=O)[O-] | inactive
CNC(C)Cc1ccccc1OC (stereo not given) | inactive
C[C@@H]1CC[C@H]2[C@@H](C)C(=O)O[C@@H]3O[C@@]4(C)CC[C@@H]1[C@]32OO4 | inactive
C[C@H]1CNCCc2ccc(Cl)cc21 | inactive
C=CC(=O)OCC(C)C | inactive
N#Cc1ccc(Cl)cc1 | inactive
COP(=O)(OC)O/C(=C/Cl)c1cc(Cl)c(Cl)cc1Cl | inactive
CC(Cl)Cl | inactive
NC(=O)CI | inactive
CCCCC(CC)COP(=O)(Oc1ccccc1)Oc1ccccc1 (stereo not given) | inactive
C=CC[C@]1(O)CC[C@H]2[C@@H]3CCC4=CC(=O)CCC4=C3C=C[C@@]21C | inactive
O=C(NC(=O)c1c(F)cccc1F)Nc1cc(Cl)c(Oc2ncc(C(F)(F)F)cc2Cl)c(Cl)c1 | 7.37 µM (active)
c1cc2ccc3cccc4ccc(c1)c2c34 | inactive

Compound | Potency
OCCCBr | inactive
N#CCC#N | inactive
CCOP(=S)(OCC)Oc1cc(Cl)c(Br)cc1Cl | inactive
Cc1ccccc1CCl | inactive
NCCCNCCCN | inactive
COc1c(C(C)(C)C)cc([N+](=O)[O-])c(C)c1[N+](=O)[O-] | inactive
Clc1ccc(C2(Cn3cncn3)CC(Br)CO2)c(Cl)c1 (stereo not given) | inactive
CC1CC(CC2CCC(N)C(C)C2)CCC1N (stereo not given) | inactive
O=S1(=O)OC(c2cc(Br)c(O)c(Br)c2)(c2cc(Br)c(O)c(Br)c2)c2ccccc21 | 44.5 µM (active)
CCCCN(N=O)C(=N)N[N+](=O)[O-] | inactive
NC(=O)C(Cl)(Cl)Cl | inactive
CC(C)(OO)c1ccccc1 | inactive
Cl/C=C\Cl | inactive
O=C(Nc1ccccc1)Nc1ccnc(Cl)c1 | inactive
O=C(O)CC(Cl)C(=O)O (stereo not given) | inactive
O=Cc1ccc(Cl)cc1Cl | inactive
C=CC(=O)OCCCCO | inactive
O=C(CBr)OCc1ccccc1 | inactive
O=S1OC[C@@H]2[C@H](CO1)[C@]1(Cl)C(Cl)=C(Cl)[C@@]2(Cl)C1(Cl)Cl (stereo not given in full) | 61.1 µM (active)
COc1cc(Cl)c(OC)cc1Cl | inactive

— PubChem BioAssay (Tox21)
